Assay results taken from PubChem BioAssay (NCI).
About 83,000 compounds went through this panel and 20% of them were active in at least one assay; those are over-represented in the sample as a whole.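 In brief: 96-well plates, 48 h treatment, single concentration, percent growth endpoint.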 Calls of active or inactive are those of the source. The calls were made as follows: active = growth percent below 10; inactive = the rest.

What was measured:
Test in all cases: NCI-60 one-dose screen, 48 h (100 = growth as untreated, 0 = no growth, -100 = all killed)
Settings in all cases: 10 µM unless noted
[1] = test system: SR leukemia
[2] = test system: RPMI-8226 leukemia
[3] = test system: OVCAR-8 ovarian
[4] = test system: OVCAR-5 ovarian
[5] = test system: OVCAR-4 ovarian
[6] = test system: SK-OV-3 ovarian
[7] = test system: IGROV1 ovarian
[8] = test system: OVCAR-3 ovarian
[9] = test system: HS 578T breast
[10] = test system: NCI/ADR-RES ovarian

Measured: growth

C#CCn1cnc2cnc(Nc3cccc(NC(=O)C=C)c3)nc21
active: [1] 4.73% [6.25 µM] | [2] -14% [6.25 µM]
inactive: [3] 84.1% [6.25 µM] | [4] 101% [6.25 µM] | [5] 90.8% [6.25 µM] | [6] 52.4% [6.25 µM] | [7] 75.2% [6.25 µM] | [8] 104% [6.25 µM] | [9] 74.5% [6.25 µM] | [10] 98.6% [6.25 µM]

Cc1nc2ccccc2c(/C=C/c2ccccc2)c1C(=O)/C=C/c1ccccc1
active: [2] 8.21% | [4] 6.51% | [8] 3.37%
inactive: [1] 12.3% | [3] 10.4% | [5] 38.5% | [6] 68.1% | [7] 18.5% | [9] 41.9%

COc1ccc(/C=C/c2ccc3ccccc3n2)c(OC)c1
inactive: [1] 29.4% | [2] 74.7% | [3] 92.5% | [4] 86.5% | [5] 95.9% | [6] 88.6% | [7] 59.9% | [8] 74% | [9] 85.5% | [10] 49.7%

C=C(C)[C@@H]1CC[C@]2(C)[C@H](CC=C3[C@@H]4CC(C)(C)CC[C@]4(CO)CC[C@]32C)[C@@]1(C)CCCN
active: [1] -52.1% | [2] -47.5% | [3] -85.1% | [5] -21.8% | [7] 8.73% | [8] -42%
inactive: [4] 26% | [6] 82.8% | [9] 43.4%

CN(Cc1cc(Br)cc(Br)c1O)Cc1cc(Br)cc(Br)c1O
inactive: [1] 33.8% | [2] 27.6% | [3] 16.6% | [4] 68.9% | [5] 15.7% | [6] 56.4% | [7] 29.9% | [9] 58.9%
active: [8] 4.97%

C=C1C(=O)O[C@H]2[C@H]1CC/C(COC(=O)c1ccc(C(=O)O)s1)=C\CC[C@@]1(C)O[C@@H]21
inactive: [3] 17.9% | [4] 48.6% | [5] 35.2% | [6] 96.6% | [9] 37.6%
active: [1] -12.8% | [2] -25.9% | [7] -26.8% | [8] 0.215%

CC1(C)CC[C@]23CC[C@]4(C)[C@H](CC[C@@H]5[C@@]6(C)C/C(=C/c7ccncc7)C(=O)C(C)(C)[C@@H]6CC[C@]54C)[C@H]2[C@H]1OC3
inactive: [1] 56.5% | [2] 50% | [3] 75.1% | [4] 89.8% | [5] 92.2% | [6] 94.7% | [7] 80.5% | [8] 84.4% | [9] 84.9% | [10] 97.8%

C#CCO[C@H]1CC(CC#C)(CC#C)C(=O)[C@@H]2[C@H]1[C@H]1C[C@@H]3[C@@]4(C)CCC[C@@](C)(C(=O)OC)[C@@H]4CC[C@@]23C=C1C(C)C
active: [1] -4.27% | [7] -64.2%
inactive: [2] 54.2% | [3] 58.4% | [4] 92.3% | [5] 85.2% | [6] 95.8% | [8] 71.7% | [9] 94.2%

O=C(Nc1ccc(Br)cc1)C1=NCCCCN1
inactive: [1] 107% | [2] 94.3% | [3] 74.8% | [4] 84.6% | [5] 96.5% | [6] 96.1% | [7] 87.5% | [8] 103% | [9] 97.1%

O=C(Nc1ccccc1[N+](=O)[O-])c1ccc(Cl)c(Cl)c1
inactive: [1] 92.3% | [2] 90.1% | [3] 95.5% | [4] 111% | [5] 81.4% | [6] 94.9% | [7] 87.2% | [8] 97% | [9] 87.8% | [10] 87.2%

COC(=O)CCC/C=C\C[C@H]1C=CC(=O)/C1=C/C[C@@H](O)C/C=C\CC(F)(F)F
inactive: [4] 39% | [5] 34% | [6] 77.4% | [7] 12.1% | [9] 41.9%
active: [1] 4% | [2] -11.8% | [3] 8.95% | [8] -3.96%

O=C1/C(=C\c2ccccn2)c2ccccc2N1c1c(Cl)cccc1Cl
active: [1] -4.3% | [2] -12.5% | [3] 4.47% | [5] 3.21% | [7] 8.25% | [10] -26.7%
inactive: [4] 122% | [6] 27.4% | [8] 27.4% | [9] 22.9%

COc1ccc(-c2cc(-c3ccccc3)nc(N3CCN(CCNc4ccnc5cc(Cl)ccc45)CC3)n2)cc1
active: [1] 7.06% | [2] -28.2% | [3] -81% | [5] -27.6% | [7] -74% | [8] 7.81%
inactive: [4] 48.2% | [6] 112% | [9] 66.4%
